Activity calls are given as the source filed them.
Assay: plasmodial surface anion channel blockers, osmotic lysis – cell-based, P. falciparum Indochina, OD700, 2 h, primary screen (AID 1155);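 further: lysis reports solute entry through the parasite surface anion channel PSAC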
Settings: P. falciparum Indochina infected erythrocytes, higher = more signal, called active from +8 up or from −8 down

z-score, inactive:
O=C1[C@H]2CCn3c(=O)n(-c4ccccc4)c(=O)n3[C@H]2[C@H](O)[C@@H]2O[C@H]12 0.105
CC(=O)OC[C@H]1O[C@H](CC=NOCC[C@@H]2C=C[C@H](OC(C)=O)[C@@H](COC(C)=O)O2)C=C[C@@H]1OC(C)=O 0.678
CCCNC(=O)OC[C@H]1O[C@H](CCON=C[C@@H](C)[C@H](OCc2ccccc2)C(C)C)C=C[C@@H]1Oc1ccc(OC)cc1 -1.58
CC(CCC(=O)OC[C@H]1O[C@H](C#Cc2ccccc2)C=C[C@@H]1Oc1ccc(C)cc1)=NOC(C)CN1CCCCc2nc(C)c(C)cc21 (stereo partly specified) 0.459
CCN1C(=O)[C@H]2[C@H]3[C@H](O)[C@H](O)CC(=NNC(=O)OCc4ccccc4)[C@H]3CC[C@H]2C1=O 0.322
CO[C@@H](C(C)C)[C@@H](C)C1OC(=O)CC1O (stereo partly specified) 0.0974
CC(C)=NOC(C)CN1CCCc2nc(C)c(C)cc21 (stereo unspecified) 0.774
CO[C@@H]1[C@H](O)CO[C@H]1C=Cc1ccccc1 0.178
COc1ccc(O[C@H]2C=C[C@@H](C#Cc3ccccc3)O[C@@H]2CO)cc1 0.323
CC(CCC(=O)OC[C@H]1O[C@H](C#Cc2ccccc2)C=C[C@@H]1Oc1ccc(C)cc1)=NOC[C@@H](C)[C@H](OCc1ccccc1)C(C)C 0.498
CC(CCN1CCc2nc(-c3ccccc3)c(-c3ccccc3)cc2C1)=NOC(C)CN1CCCc2nc(C)c(C)cc21 (stereo unspecified) 0.494
